Assay [1] can be described thus: antimalarial activity against Dd2 strain (AID 2302;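 active = growth inhibition above 50% at the single 2 µM test dose, taken to imply half-maximal potency below 2 µM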;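 note: 0% = DMSO untreated growth and 100% = chloroquine plus artemisinin killed control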). To be noted: P. falciparum Dd2 in RBCs, LDH growth readout, 72 h; at 2 µM; active compounds read high.
A short description of assay [2]: human hepatoma cell viability loss – ATP luminescence, cytotoxicity control for P. falciparum antimalarial project, primary screen (AID 2303;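 active = inhibition above 50%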;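 note: 0% = DMSO wells and 100% = digitonin-killed cells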). To be noted: HepG2 viability, 24-48 h, at 10 µM, active compounds read high.
Assay [3] concerns the target L-lactate dehydrogenase (Plasmodium falciparum (isolate CDC / Honduras)) (UniProt Q27743). The assay is described as follows: PfLDH activity inhibition – cell lysate, 3D7 strain, counter-screen for P. falciparum growth inhibition project (AID 2304).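 Note: 0% = vehicle and 100% = reference inhibitor.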 As to conditions: P. falciparum 3D7 crude extract, LDH APAD/NBT absorbance; at 2 µM; active compounds read high. In general terms: Counterscreens check selectivity or assay interference.

Assay [4] is described as follows: inhibition of 3D7 malaria parasite growth – strain 3D7 (AID 2306).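 Note: 0% = DMSO wells and 100% = chloroquine plus artemisinin control wells.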 To be noted: P. falciparum 3D7 erythrocytic growth, LDH absorbance, 72 h; at 2 µM; active compounds read high.
For assay [5], the target named is Calcium-dependent protein kinase 1 (Plasmodium falciparum (isolate 3D7)) (UniProt P62344). The assay is described as follows: PfCDPK1 kinase inhibitors, biochemical, TCAMS library (AID 1159585; cut-off not given, nearly all actives have IC50 up to about 0.98 µM;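 note: inhibitors leave more ATP so luminescence rises with inhibition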). To be noted: recombinant PfCDPK1, Kinase-Glo ATP depletion luminescence. (In general: Kinase-Glo measures the ATP left after a reaction by luminescence.)
Assay [6] addresses Plasmodium falciparum protein kinase 6 (PK6, PF3D7_1337100) (UniProt Q8IDW1). Kind of assay: PfPK6 kinase inhibitors, biochemical, TCAMS library (AID 1159586). As to conditions: recombinant PfPK6, Kinase-Glo ATP depletion luminescence.
In assay [7] the target is Protein kinase 7 (PK7), Plasmodium falciparum 3D7 (PF3D7_0213400) (UniProt Q7YTF7). Kind of assay: inhibition of Plasmodium PK7 catalytic activity – biochemical, TCAMS antimalarial set, Kinase-Glo luminescence (AID 1159587). To be noted: recombinant PfPK7, Kinase-Glo ATP depletion luminescence.
For assay [8], the target named is Calcium-dependent protein kinase 4 (Plasmodium falciparum (isolate 3D7)) (UniProt Q8IBS5). Kind of assay: PfCDPK4 kinase inhibitors, biochemical, TCAMS library (AID 1159588; cut-off not given, nearly all actives have IC50 up to about 0.91 µM). To be noted: recombinant PfCDPK4, Kinase-Glo ATP depletion luminescence.

Unmarked numbers belong to inactive results. For part of these data: Potency and affinity values are given separately. The source made the active and inactive calls. Unless noted, the rule behind the calls is not given here.

Usually inhibition stands for the drop in the measured response relative to a control, in per cent.

Plasmodium falciparum protein kinase 6 (PK6, PF3D7_1337100), sequence (Q8IDW1 1-305): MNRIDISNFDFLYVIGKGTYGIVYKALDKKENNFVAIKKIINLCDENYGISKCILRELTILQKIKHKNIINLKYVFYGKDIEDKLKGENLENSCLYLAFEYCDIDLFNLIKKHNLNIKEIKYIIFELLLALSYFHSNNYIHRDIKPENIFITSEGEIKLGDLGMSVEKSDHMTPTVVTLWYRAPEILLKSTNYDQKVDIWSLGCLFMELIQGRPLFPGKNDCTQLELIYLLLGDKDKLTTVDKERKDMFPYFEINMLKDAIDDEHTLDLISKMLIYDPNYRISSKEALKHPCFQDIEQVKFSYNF
L-lactate dehydrogenase (Plasmodium falciparum (isolate CDC / Honduras)), sequence (Q27743 whole entry, looked up): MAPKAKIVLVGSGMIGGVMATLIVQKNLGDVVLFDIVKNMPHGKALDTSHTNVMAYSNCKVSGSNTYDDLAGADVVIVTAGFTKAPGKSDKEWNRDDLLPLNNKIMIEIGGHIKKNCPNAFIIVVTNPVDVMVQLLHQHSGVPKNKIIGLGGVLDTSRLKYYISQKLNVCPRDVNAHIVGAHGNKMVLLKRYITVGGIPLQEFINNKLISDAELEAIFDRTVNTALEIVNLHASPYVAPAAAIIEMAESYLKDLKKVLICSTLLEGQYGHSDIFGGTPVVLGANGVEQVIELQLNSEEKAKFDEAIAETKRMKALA
Protein kinase 7 (PK7), Plasmodium falciparum 3D7 (PF3D7_0213400), sequence (Q7YTF7 1-343): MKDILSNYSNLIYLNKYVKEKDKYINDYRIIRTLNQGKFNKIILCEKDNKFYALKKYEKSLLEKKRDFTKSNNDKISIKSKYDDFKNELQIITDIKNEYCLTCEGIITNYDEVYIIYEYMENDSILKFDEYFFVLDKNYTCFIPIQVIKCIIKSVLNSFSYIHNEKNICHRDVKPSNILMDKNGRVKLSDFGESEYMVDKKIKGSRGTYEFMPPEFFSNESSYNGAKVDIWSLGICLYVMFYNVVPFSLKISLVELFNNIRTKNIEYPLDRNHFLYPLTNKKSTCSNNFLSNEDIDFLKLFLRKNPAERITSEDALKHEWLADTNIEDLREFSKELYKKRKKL
Calcium-dependent protein kinase 1 (Plasmodium falciparum (isolate 3D7)), sequence (P62344 whole entry, looked up): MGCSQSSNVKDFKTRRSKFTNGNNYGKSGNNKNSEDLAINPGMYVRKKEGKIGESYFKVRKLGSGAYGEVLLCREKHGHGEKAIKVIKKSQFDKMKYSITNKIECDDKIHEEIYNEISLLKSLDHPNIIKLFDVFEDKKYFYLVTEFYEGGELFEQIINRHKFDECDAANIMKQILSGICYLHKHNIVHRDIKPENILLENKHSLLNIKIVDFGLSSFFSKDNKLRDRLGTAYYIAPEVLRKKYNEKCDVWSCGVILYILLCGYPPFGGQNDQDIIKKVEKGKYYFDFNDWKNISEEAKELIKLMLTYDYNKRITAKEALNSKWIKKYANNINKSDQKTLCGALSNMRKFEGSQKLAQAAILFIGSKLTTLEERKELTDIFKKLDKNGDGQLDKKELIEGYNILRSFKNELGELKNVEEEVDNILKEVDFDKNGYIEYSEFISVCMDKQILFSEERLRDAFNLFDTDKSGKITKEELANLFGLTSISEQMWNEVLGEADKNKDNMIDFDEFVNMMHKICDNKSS
Calcium-dependent protein kinase 4 (Plasmodium falciparum (isolate 3D7)), sequence (Q8IBS5 whole entry, looked up): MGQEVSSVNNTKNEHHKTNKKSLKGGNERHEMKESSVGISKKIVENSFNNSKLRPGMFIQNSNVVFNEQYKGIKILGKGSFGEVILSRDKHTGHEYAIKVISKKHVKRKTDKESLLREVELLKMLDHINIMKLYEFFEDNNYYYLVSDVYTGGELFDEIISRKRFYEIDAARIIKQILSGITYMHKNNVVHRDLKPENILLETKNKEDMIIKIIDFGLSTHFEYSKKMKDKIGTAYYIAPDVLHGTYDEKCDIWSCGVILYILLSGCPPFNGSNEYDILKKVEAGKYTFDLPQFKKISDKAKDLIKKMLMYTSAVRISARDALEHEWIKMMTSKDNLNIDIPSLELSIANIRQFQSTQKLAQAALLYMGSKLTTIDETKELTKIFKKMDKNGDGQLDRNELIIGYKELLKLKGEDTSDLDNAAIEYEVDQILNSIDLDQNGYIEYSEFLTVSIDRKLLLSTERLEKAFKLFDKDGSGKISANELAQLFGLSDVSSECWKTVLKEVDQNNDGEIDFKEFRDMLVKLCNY

For the compound `Oc1ccc(CCCc2cc(Oc3c(I)cc(CCc4ncc[nH]4)cc3I)ccc2O)cc1`, the growth inhibition in assay [1] is 7%; in assay [4], 95% (active). Besides, the inhibition in assay [2] was 26%; in assay [3] it was -9%. Moreover, the result in assay [5], in assay [6], in assay [7] and in assay [8] was inactive.
For the compound `CN(CCCNC(=S)NC12CC3CC(CC(C3)C1)C2)CCCNc1ccnc2cc(Cl)ccc12`, the growth inhibition in assay [1] is 98% (active); in assay [4], 100% (active). Moreover, the inhibition in assay [2] was 73% (active); in assay [3] it was 8%. Also, the outcome in assay [5], in assay [6], in assay [7] and in assay [8] was inactive.
On to `Cc1ccc(NC(=O)NC2CCN(CCCCCNC(=O)/C=C/c3ccc(Cl)c(Cl)c3)CC2)cc1`, for which the growth inhibition is 19% in assay [1] and 102% (active) in assay [4]. For the same compound, the figures for the inhibition in assay [2] and in assay [3] were 41% and -2%, respectively. Further, the outcome in assay [5], in assay [6], in assay [7] and in assay [8] was inactive.
Regarding `COc1ccc(C=Cc2cc(N)c3ccccc3n2)cc1`, the growth inhibition in assay [1] is 16%; in assay [4], 93% (active). Further, the values for the inhibition in assay [2] and in assay [3] were 38% and 5%, respectively. The result in assay [5], in assay [6], in assay [7] and in assay [8] was inactive.
With `CC(NC(=O)c1ccc(O)c(-c2ccc(Cl)c(Cl)c2)c1)C(=O)NCCN1CCCC1` (stereo not drawn), the growth inhibition in assay [1] is 9%; in assay [4], 99% (active). The results for the inhibition in assay [2] and in assay [3] were -5% and -2%, respectively. Moreover, the result in assay [5], in assay [6], in assay [7] and in assay [8] was inactive.
Regarding `COc1ccc2nccc([C@@H](O)CN3CCC(NCCOc4ccc(F)cc4F)CC3)c2c1`, the growth inhibition in assay [1] is 68% (active); in assay [4], 101% (active). Further, the inhibition in assay [2] is 13%; in assay [3], -5%. Besides, the outcome in assay [5], in assay [6], in assay [7] and in assay [8] was inactive.
Turning to `CCOC(=O)N1CCN(C(=O)Nc2ccc(Cl)cc2)CC1`, the results for the growth inhibition in assay [1] and in assay [4] were -2% and 92% (active), respectively. Moreover, the inhibition in assay [2] is 4%; in assay [3], 0%. Further, the outcome in assay [5], in assay [6], in assay [7] and in assay [8] was inactive.
Turning to `CCOC(=O)c1ccc(NC(=O)Nc2ccc(-c3ccc(-c4nc5ccccc5[nH]4)cc3)cc2)cc1`, the growth inhibition in assay [1] was 100% (active); in assay [4], 101% (active). In addition, the inhibition in assay [2] is 49%; in assay [3], 0%. Further, the outcome in assay [5], in assay [6], in assay [7] and in assay [8] was inactive.
Turning to `CC1CC(C)CN(S(=O)(=O)c2cc(C(=O)Nc3cccc([N+](=O)[O-])c3)ccc2Br)C1` (stereo not drawn), the growth inhibition in assay [1] is 68% (active); in assay [4] it was 101% (active). For the same compound, the inhibition was 1% in assay [2] and -5% in assay [3]. The outcome in assay [5], in assay [6], in assay [7] and in assay [8] was inactive.
In the case of `Fc1ccc(CN2CCN(c3ncnc4cc(-c5ccccc5)sc34)CC2)cc1`, the growth inhibition in assay [1] and in assay [4] was 82% (active) each time. Besides, the inhibition in assay [2] is 7%; in assay [3], 4%. In addition, the result in assay [5], in assay [6], in assay [7] and in assay [8] was inactive.
Turning to `CCCC1N=C(N)N=C(N)N1c1ccccc1` (stereo not drawn), the growth inhibition was -3% in assay [1] and 93% (active) in assay [4]. The values for the inhibition in assay [2] and in assay [3] were -4% and -6%, respectively. Also, the result in assay [5], in assay [6], in assay [7] and in assay [8] was inactive.
Consider `CN(c1ccc(NC(=O)Nc2cc(C(C)(C)C)on2)cc1)c1ccnc(NCCOC(=O)Nc2cc(C(C)(C)C)on2)n1`, for which the growth inhibition in assay [1] was 54% (active); in assay [4], 102% (active). Besides, the inhibition in assay [2] is 59% (active); in assay [3], 4%. For the same compound, the result in assay [5], in assay [6], in assay [7] and in assay [8] was inactive.
As to `CCCCCCNCc1c(O)ccc2c(CNCCCCCC)c(O)ccc12`, the growth inhibition in assay [1] was 100% (active); in assay [4], 102% (active). In addition, the figures for the inhibition in assay [2] and in assay [3] were 22% and -1%, respectively. The result in assay [5], in assay [6], in assay [7] and in assay [8] was inactive.
In the case of `CN1CCN(CCCCNc2c3ccccc3nc3ccccc23)CC1`, the growth inhibition in assay [1] was -7%; in assay [4], 101% (active). For the same compound, the inhibition is 37% in assay [2] and 4% in assay [3]. The result in assay [5], in assay [6], in assay [7] and in assay [8] was inactive.
In the case of `COc1ccccc1N1CCN(CCCCNC(=O)c2ccc(NC(=O)c3cc4ccccc4o3)cc2)CC1`, the values for the growth inhibition in assay [1] and in assay [4] were 2% and 84% (active), respectively. Moreover, the inhibition in assay [2] is 9%; in assay [3] it was -1%. The result in assay [5], in assay [6], in assay [7] and in assay [8] was inactive.
`CCOc1c(CNCCCCCCNCc2ccc3ccccc3c2OCC)ccc2ccccc12`: the figures for the growth inhibition in assay [1] and in assay [4] were 78% (active) and 99% (active), respectively. For the same compound, the inhibition in assay [2] is 100% (active); in assay [3], 6%. In addition, the outcome in assay [5], in assay [6], in assay [7] and in assay [8] was inactive.
`Cc1cc(NC2CCN(CC3CCCCC3)C2)nc(Nc2ccc(Br)cc2)n1` (stereo not drawn): the growth inhibition in assay [1] was 83% (active); in assay [4] it was 101% (active). The inhibition in assay [2] was 22%; in assay [3] it was -1%. The result in assay [5], in assay [6], in assay [7] and in assay [8] was inactive.
`Cn1cnc(CCNC(=O)c2ccc(-c3cccc(-c4nc5ccccc5[nH]4)c3)cc2)c1`: the growth inhibition in assay [1] was 14%; in assay [4] it was 93% (active). The figures for the inhibition in assay [2] and in assay [3] were 1% and 2%, respectively. The result in assay [5], in assay [6], in assay [7] and in assay [8] was inactive.
As to `CCCOc1c(CCNCCCCNCCc2ccc3ccccc3c2OCCC)ccc2ccccc12`, the growth inhibition in assay [1] is 78% (active); in assay [4], 100% (active). For the same compound, the results for the inhibition in assay [2] and in assay [3] were 100% (active) and 7%, respectively. Further, the result in assay [5], in assay [6], in assay [7] and in assay [8] was inactive.
As to `O=C(Nc1ccccc1)N(Cc1cccc(-c2ccc(CNC3CCCC3)cc2)c1)C1CCN(Cc2ccccc2)CC1`, the results for the growth inhibition in assay [1] and in assay [4] were 96% (active) and 101% (active), respectively. The values for the inhibition in assay [2] and in assay [3] were 100% (active) and 8%, respectively. The result in assay [5], in assay [6], in assay [7] and in assay [8] was inactive.
On to `COc1ccc(-c2ccc(NC(=O)c3cccc(C#N)c3)cc2)cc1CN1CCN(C)CC1`, for which the growth inhibition in assay [1] was 59% (active); in assay [4] it was 100% (active). For the same compound, the inhibition in assay [2] was 26%; in assay [3] it was 8%. Also, the result in assay [5], in assay [6], in assay [7] and in assay [8] was inactive.

The values are drawn from PubChem BioAssay.
